# Reference: the supplement of paper PMC12636033
# ± gives the standard deviation of the averaged measurements. In all, about 33,000 sequences were measured (“E-score (rank enrichment, -0.5 to 0.5)”: median about -0.0068, highest 2% from about 0.24 on). This is one part of a sample in which the highest values are shown more often than they occur.
# Test system: muMax20 (Max(13-93) K31hArg/K57hArg, M65Nle)
# Test: PBM 8-mer E-score (E-score (rank enrichment, -0.5 to 0.5)); higher = stronger preferential binding
# Procedure: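 Protein binding microarray (universal PBM chip covering all 10-mers in fixed probe flanks) with chemically synthesized human Max(13-93) bHLH-LZ analogs (not full-length Max) bearing noncanonical residues (hArg, Tha, Aib, Nle at 65) and aromatic Cys staples. Read-out per 8-mer (and its reverse complement): E-score (rank-based enrichment, -0.5 to 0.5) and Z-score of median probe intensity.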
row,Sequence,PBM 8-mer E-score
1,AATAATGG,0.0129 ± 0.086
2,ATTTCAAA,0.252 ± 0.0095
3,GAGCAGCC,-0.196 ± 0.0049
4,ATACTAGG,0.138 ± 0.032
5,GAGTTATA,0.173 ± 0.0073
6,CAAGGTGG,-0.0168 ± 0.088
7,AGCCGCCG,-0.192 ± 0.18
8,TATAGTCA,0.246 ± 0.027
9,AACAATTA,0.259 ± 0.0043
10,ACCGAGAA,-0.187 ± 0.0095
11,ATTGAGAC,-0.0808 ± 0.13
12,CCCTTAGC,-0.0766 ± 0.14
13,GTGTAAAA,0.113 ± 0.016
14,ACAACATA,0.0952 ± 0.11
15,AATACTAT,0.265 ± 0.077
16,GCGAATCA,-0.157 ± 0.067
17,CAATCATC,-0.0452 ± 0.15
18,GTGTACAA,0.1868 ± 0.0017
19,ATAGCAAG,0.248 ± 0.0032
20,AACAAATG,0.155 ± 0.052
21,CCTCCCTA,-0.153 ± 0.075
22,ATGAATTG,0.179 ± 0.062
23,AATAACAG,0.0596 ± 0.12
24,ATTTCAAG,0.104 ± 0.023
25,ACCCGAGG,-0.1291 ± 0.0004

row,Sequence,PBM 8-mer E-score
1,CAGTGCAC,-0.103 ± 0.061
2,AGTGCCTA,-0.109 ± 0.091
3,AACCACGC,-0.0767 ± 0.24
4,CGGTACAC,-0.0567 ± 0.015
5,ATTAATGG,0.0317 ± 0.074
6,GACGCGGC,-0.105 ± 0.025
7,CTGTCCTC,-0.0695 ± 0.18
8,ACATATAT,0.323 ± 0.054
9,AATGTTGA,-0.00564 ± 0.1
10,ATATCTTC,0.273 ± 0.027
11,TCAGTAAA,0.013 ± 0.12
12,CCGGTCGC,-0.276 ± 0.027
13,AATATGTC,0.0382 ± 0.013
14,AATTTATC,0.205 ± 0.02
15,CGCCGTGA,-0.131 ± 0.031
16,ATGAATAG,0.172 ± 0.08
17,CGAGCAGC,-0.0303 ± 0.083
18,GCTTGCAC,-0.252 ± 0.0059
19,ATATGCCA,0.242 ± 0.062
20,CTTTTCAA,0.144 ± 0.06
21,ATAATTAG,0.223 ± 0.1
22,ATACGTAT,0.308 ± 0.0025
23,CTTATAAA,0.191 ± 0.0045
24,ACCTAGAT,-0.0454 ± 0.032
25,CATAGGTC,-0.0151 ± 0.052

row,Sequence,PBM 8-mer E-score
1,GCCAAGCC,-0.109 ± 0.012
2,AAACACGC,0.198 ± 0.0045
3,AGCAACAA,-0.0639 ± 0.14
4,CTCCGGAG,-0.227 ± 0.079
5,ATCTGGAG,-0.0378 ± 0.089
6,GCGACTAC,-0.0421 ± 0.049
7,CGAGTTTC,0.112 ± 0.043
8,GTATAAGA,0.138 ± 0.044
9,ATAAAGTG,0.0933 ± 0.062
10,CGAATTTC,0.0312 ± 0.1
11,GAATCCAC,0.0142 ± 0.053
12,ATTAAAAC,0.269 ± 0.022
13,CGTGCACG,0.283 ± 0.13
14,TACAAATA,0.313 ± 0.007
15,AAGAGACC,0.0547 ± 0.019
16,CTTTTCAC,0.311 ± 0.078
17,AGCACGCG,0.238 ± 0.13
18,CTCTGCGA,-0.167 ± 0.1
19,GCTGTATA,0.192 ± 0.026
20,ATGTTGTA,0.284 ± 0.016
21,CAAATATA,0.162 ± 0.027
22,AAAAAACG,0.241 ± 0.023
23,ATGCTCAA,0.0249 ± 0.035
24,AGCTTGCA,-0.0404 ± 0.11
25,ATATGTGA,0.32 ± 0.08

row,Sequence,PBM 8-mer E-score
1,ATATACGA,0.247 ± 0.017
2,AACTTCGA,0.0671 ± 0.04
3,CATAAGAG,0.0912 ± 0.02
4,TATAAAAA,0.301 ± 0.1
5,CTATGCCC,-0.0261 ± 0.02
6,CTGATTAA,0.0981 ± 0.079
7,ACTAATAA,0.222 ± 0.015
8,CTACATAA,0.0871 ± 0.052
9,TCCGCGCA,-0.113 ± 0.072
10,CACCCGGG,-0.361 ± 0.014
11,CATGAATG,0.126 ± 0.15
12,ATTGTATC,0.304 ± 0.027
13,CAGCGGCG,-0.0966 ± 0.073
14,CCCACGGA,-0.0746 ± 0.039
15,GGTCCACA,-0.0698 ± 0.11
16,AACGTGCT,0.0241 ± 0.0069
17,GATGATTA,0.0475 ± 0.008
18,GAGGACCC,-0.228 ± 0.037
19,GCGTGTCA,0.149 ± 0.2
20,CGAACCTC,0.00719 ± 0.0044
21,ACAACCAC,0.033 ± 0.02
22,ATCCTTTG,0.0245 ± 0.09
23,ATCTGACG,-0.0395 ± 0.07
24,AATCCGAC,0.0325 ± 0.024
25,AAAACATT,0.127 ± 0.061

row,Sequence,PBM 8-mer E-score
1,ACGGTCCT,-0.272 ± 0.044
2,AGTGAGGG,-0.0244 ± 0.062
3,AATGGATC,-0.167 ± 0.0063
4,AATGGTAT,0.213 ± 0.019
5,ATGACTGG,-0.0322 ± 0.039
6,CACGTGAG,0.344 ± 0.11
7,ACATCTAG,-0.0494 ± 0.021
8,AGACAATC,0.0672 ± 0.021
9,AGTGTCCC,-0.0112 ± 0.012
10,ACTTGATA,0.242 ± 0.033
11,CCCAGAGC,-0.115 ± 0.017
12,ATACAGTC,0.0784 ± 0.094
13,CATATATA,0.271 ± 0.095
14,AGACAATG,0.0426 ± 0.00081
15,CAAACCTA,0.125 ± 0.027
16,CGCAAGTC,-0.182 ± 0.004
17,GCAGGTCA,-0.191 ± 0.0023
18,AGCACTAG,0.0808 ± 0.12
19,ACGTGGAT,0.342 ± 0.012
20,CCGTGCAG,-0.128 ± 0.047
21,AGCCGGTC,-0.295 ± 0.086
22,AATAAATG,0.278 ± 0.018
23,ATATATAT,0.155 ± 0.016
24,ACGATTAA,0.0506 ± 0.14
25,ACGTGCGG,0.105 ± 0.078

row,Sequence,PBM 8-mer E-score
1,ATCCTAGC,0.247 ± 0.0046
2,CTATACGC,-0.00851 ± 0.07
3,AGAATGTA,0.159 ± 0.034
4,GTAATATA,0.267 ± 0.012
5,GTGTGTTA,0.268 ± 0.0066
6,TAATGGTA,0.193 ± 0.013
7,CCTAAGAC,0.0353 ± 0.033
8,CTCGAGGA,-0.0146 ± 0.017
9,TAATTTGA,0.0569 ± 0.0096
10,ACTATATA,0.235 ± 0.028
11,CCTGTCCA,-0.131 ± 0.17
12,ATCATGAA,0.111 ± 0.029
13,CATATAAG,0.154 ± 0.076
14,CAGTGGCC,-0.25 ± 0.067
15,ATGTAATA,0.2587 ± 0.0011
16,CTCCCGTA,0.0488 ± 0.069
17,GGACGGAA,-0.0931 ± 0.17
18,CATTCGGG,-0.0351 ± 0.075
19,ACACATAA,0.265 ± 0.041
20,GGGTACAA,0.0175 ± 0.13
21,ACATACAT,0.243 ± 0.029
22,ATCTTGAG,0.251 ± 0.011
23,ATATAACC,0.171 ± 0.041
24,CGTGAATC,-0.00172 ± 0.048
25,AATAATCC,0.0218 ± 0.0033

row,Sequence,PBM 8-mer E-score
1,GATATTTA,0.104 ± 0.032
2,ATTAATCG,0.0839 ± 0.061
3,ACATAGCA,0.272 ± 0.032
4,AGTATTCG,0.0983 ± 0.088
5,CTTATATA,0.226 ± 0.043
6,ATTCATTA,0.177 ± 0.078
7,GGCCAAGA,-0.116 ± 0.056
8,GGAATGGA,-0.00962 ± 0.022
9,GTCTCTGA,-0.161 ± 0.093
10,GGATAGCC,-0.138 ± 0.11
11,ACTTTCTA,0.237 ± 0.046
12,ACATATTG,0.11 ± 0.12
13,GGCCCTAA,0.0586 ± 0.04
14,ATACTTTA,0.279 ± 0.0074
15,AAATCGCG,-0.0409 ± 0.032
16,AGTATAAG,0.237 ± 0.042
17,CATTATTA,0.242 ± 0.051
18,ATCCAGCC,-0.09 ± 0.07
19,GATTAACA,0.156 ± 0.037
20,ACACGTCA,0.246 ± 0.006
21,ACCACGTC,0.0772 ± 0.1
22,AATATTGT,0.256 ± 0.006
23,GTAATACA,0.182 ± 0.082
24,CACATATC,0.149 ± 0.067
25,AAAGCATA,0.249 ± 0.045

row,Sequence,PBM 8-mer E-score
1,TAGTATCA,0.131 ± 0.033
2,ATTCACAG,-0.0684 ± 0.13
3,AGGTACAA,0.128 ± 0.024
4,CGGTCGGC,-0.2874 ± 0.0021
5,CGCGGGGA,-0.0158 ± 0.054
6,GATAGCGA,-0.086 ± 0.082
7,CCAATCCG,-0.198 ± 0.078
8,AATTATAT,0.147 ± 0.044
9,ATCACATA,0.168 ± 0.048
10,AAAAACGT,0.249 ± 0.0044
11,CTAGGCGA,-0.155 ± 0.071
12,ACGTTATC,0.0863 ± 0.046
13,GATTAATA,0.314 ± 0.062
14,GCACTTGA,-0.0604 ± 0.011
15,AAAAACCG,0.0778 ± 0.087
16,AACATGAA,0.0865 ± 0.011
17,GTCAGGAA,-0.0169 ± 0.068
18,AACCACGA,0.141 ± 0.09
19,GGGGTGAA,0.0293 ± 0.058
20,AACGGCCC,-0.263 ± 0.018
21,GAAACGGC,0.0377 ± 0.059
22,ACGTGGCC,0.114 ± 0.13
23,ATAGAAGC,0.041 ± 0.086
24,ACGAAGCG,-0.0243 ± 0.071
25,ACGTGTCA,0.278 ± 0.094

row,Sequence,PBM 8-mer E-score
1,GCAGAGCA,-0.187 ± 0.06
2,CACTGCAC,-0.0231 ± 0.055
3,ACATGTAT,0.307 ± 0.067
4,CATAACGA,0.0556 ± 0.017
5,AATGACCC,0.074 ± 0.021
6,ATATTGAG,0.0529 ± 0.069
7,GAATGTGA,0.0628 ± 0.06
8,CGGAGCAC,-0.157 ± 0.021
9,GGGGCGGA,0.0311 ± 0.065
10,TCGATGAA,-0.0576 ± 0.025
11,CTGTTATA,0.179 ± 0.097
12,TCACGTGA,0.442 ± 0.044
13,TATGAGGA,-0.0378 ± 0.11
14,ATACCAAG,0.0843 ± 0.073
15,GGAATCGA,-0.191 ± 0.065
16,AATGAATG,0.259 ± 0.058
17,CTAACGCC,-0.0238 ± 0.038
18,AGGGTGCG,-0.107 ± 0.027
19,ATTATTTC,0.186 ± 0.039
20,AGCGGCCC,-0.191 ± 0.026
21,CAGATCTG,-0.123 ± 0.089
